Here are results for 32 compounds from PubChem BioAssay (NCATS).

“And” between values parts separate entries of the source, which are not always exact repeats. Identical values can stand only once. Records with an inconclusive call do not appear. The source made the active and inactive calls. The call rests on the fitted dose curve; in most records, active means well fitted curve in either direction with a large enough effect (not every such curve was filed as active); inconclusive means small, poorly fitted or top-dose-only effect, or another doubt; inactive means flat fitted curve, though single readings scatter.
On the % scale 0 is the no-effect control and ±100 the full control effect.

The experiment is described as follows: AP1 Signaling Pathway (AID 357). The note with it: ME-180 (cervical carcinoma) AP-1-bla reporter, EGF-induced, beta-lactamase ratio, 5 h; at 17.2 µM (top of the series). In short, it runs like this:
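ME-180 cells with beta-lactamase reporter under AP-1 response element, stimulated with EC50 EGF; compounds tested in titration series, 5 h at 37 °C. CCF4 substrate added 2.5 h at room temperature; 460/530 nm emission ratio gave %activity and AC50.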
For `C[C@H]1C[C@H]2[C@@H]3CCC4=CC(=O)C=C[C@]4(C)[C@@]3(Cl)[C@@H](O)C[C@]2(C)[C@@]1(O)C(=O)CO`, the activity change, negative = inhibition is -9.37% (inactive).

Take `CN1CCN(C(c2ccccc2)c2ccccc2)CC1`: the activity change, negative = inhibition is 4.01% (inactive).

For `CCCCOc1ccc(C(=O)CCN2CCCCC2)cc1`, the activity change, negative = inhibition was 18.2% (inactive) and 12.3% (inactive).

As to `CCN1CCN(c2cc3c(cc2F)c(=O)c(C(=O)O)cn3C2CC2)CC1`, the activity change, negative = inhibition is 4.63% (inactive).

Consider `CCCC1O[C@@H]2C[C@H]3[C@@H]4CCC5=CC(=O)C=C[C@]5(C)[C@H]4[C@@H](O)C[C@]3(C)[C@]2(C(=O)CO)O1` (some centres not stated), for which the activity change, negative = inhibition was 2.92% (inactive).

Consider `CC(C)N=C(N)/N=C(\N)Nc1ccc(Cl)cc1`, for which the activity change, negative = inhibition was -0.245% (inactive).

For `CCC(NC(C)C)C(O)c1ccc(O)c(O)c1` (configuration not stated), the activity change, negative = inhibition is -6.11% (inactive).

Consider `CCC(C(=O)OCCN(CC)CC)c1ccccc1` (configuration not stated), for which the activity change, negative = inhibition was 1.42% (inactive).

Consider `CCCC(=O)Nc1ccc(OCC(O)CNC(C)C)c(C(C)=O)c1` (configuration not stated), for which the activity change, negative = inhibition is 0.101% (inactive).

For `Cc1cc(=O)n(-c2ccccc2)n1C`, the activity change, negative = inhibition is 3.67% (inactive).

As for `CC(=O)OCC(=O)[C@@]1(OC(C)=O)[C@@H](C)C[C@H]2[C@@H]3C[C@H](F)C4=CC(=O)C=C[C@]4(C)[C@@]3(F)[C@@H](O)C[C@@]21C`, the activity change, negative = inhibition was -3.12% (inactive).

As for `CC(C)(C)CC(C)(C)c1ccc(OCCOCC[N+](C)(C)Cc2ccccc2)cc1`, the activity change, negative = inhibition was -12.6% (inactive).

As for `CC1(C)O[C@@H]2C[C@H]3[C@@H]4C[C@H](F)C5=CC(=O)CC[C@]5(C)[C@H]4[C@@H](O)C[C@]3(C)[C@]2(C(=O)CO)O1`, the activity change, negative = inhibition is -0.38% (inactive).

Consider `CCN(CCCCOC(=O)c1ccc(OC)c(OC)c1)C(C)Cc1ccc(OC)cc1` (configuration not stated), for which the activity change, negative = inhibition was -6.87% (inactive).

For `CC(C)(Oc1ccc(Cl)cc1)C(=O)O`, the activity change, negative = inhibition was -0.859% (inactive).

For `CC(=O)O[C@]1(C(C)=O)CC[C@H]2[C@@H]3C[C@H](C)C4=CC(=O)CC[C@]4(C)[C@H]3CC[C@@]21C`, the activity change, negative = inhibition was 15.9% (inactive).

Turning to `CCN(CCCc1ccccc1)CCCc1ccccc1`, the activity change, negative = inhibition was 18.6% (inactive) and 13.2% (inactive).

`CN1CCN(CCCN2c3ccccc3Sc3ccc(S(=O)(=O)N(C)C)cc32)CC1`: the activity change, negative = inhibition was 16.8% (inactive).

For `C[C@H](CCC(=O)O)[C@H]1CC[C@H]2[C@@H]3C(=O)C[C@@H]4CC(=O)CC[C@]4(C)[C@H]3CC(=O)[C@]12C`, the activity change, negative = inhibition was 8.36% (inactive).

`CC(=O)OCC(=O)[C@@]1(O)CC[C@H]2[C@@H]3CCC4=CC(=O)C=C[C@]4(C)[C@H]3[C@@H](O)C[C@@]21C`: the activity change, negative = inhibition was 11.9% (inactive).

On to `NCCCC[C@H](N[C@@H](CCc1ccccc1)C(=O)O)C(=O)N1CCC[C@H]1C(=O)O`, for which the activity change, negative = inhibition was 3.25% (inactive).

As to `CC(CCc1ccccc1)NCC(O)c1ccc(O)c(C(N)=O)c1` (configuration not stated), the activity change, negative = inhibition was 5.69% (inactive).

Turning to `C[C@]12CC[C@H]3[C@@H](CCC4=CC(=O)CC[C@@]43C)[C@@H]1CC[C@@H]2C(=O)CO`, the activity change, negative = inhibition was 12.4% (inactive).

As for `Oc1c(Cl)cc(Cl)cc1Sc1cc(Cl)cc(Cl)c1O`, the activity change, negative = inhibition is -12.3% (inactive).

`C[C@@H]1C[C@H]2[C@@H]3CCC4=CC(=O)C=C[C@]4(C)[C@@]3(F)[C@@H](O)C[C@]2(C)[C@H]1C(=O)CO`: the activity change, negative = inhibition is 0.15% (inactive).

On to `CCCCCCCCCCCCCCCC[N+](C)(C)CCN(Cc1ccc(OC)cc1)c1ncccn1`, for which the activity change, negative = inhibition is 21.6% (inactive).

With `O=C(OCCOCCO)c1ccccc1Nc1cccc(C(F)(F)F)c1`, the activity change, negative = inhibition was -27.7% (inactive).

`CC(O)(P(=O)(O)O)P(=O)(O)O`: the activity change, negative = inhibition is -1.23% (inactive).

Turning to `COc1c(C)c2c(c(O)c1C/C=C(\C)CCC(=O)O)C(=O)OC2`, the activity change, negative = inhibition was 6.58% (inactive).

In the case of `CC(=O)OCC(=O)[C@@]1(O)[C@H](C)C[C@H]2[C@@H]3CCC4=CC(=O)C=C[C@]4(C)[C@@]3(F)[C@@H](O)C[C@@]21C`, the activity change, negative = inhibition was -10.4% (inactive).

Turning to `CC(=O)OCC(=O)[C@@]12OC(C)(C)O[C@@H]1C[C@H]1[C@@H]3C[C@H](F)C4=CC(=O)C=C[C@]4(C)[C@@]3(F)[C@@H](O)C[C@@]12C`, the activity change, negative = inhibition is -9.69% (inactive).

As to `CC(=O)N(O)CCCCCNC(=O)CCC(=O)N(O)CCCCCNC(=O)CCC(=O)N(O)CCCCCN`, the activity change, negative = inhibition is -6.04% (inactive).
